Source: PubChem (National Center for Advancing Translational Sciences (NCATS))
hERG WT inh: KCNH2 (human, wildtype) channel inhibition; activity change, % at 1.84 µM; Q12809; 0.37% of 340,000 active; U2OS, BacMam KCNH2, thallium flux FluxOr; hits give low values;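 active = maximum activity change below -70%; inconclusive = maximum activity change between -70% and -50%; inactive = maximum activity change above -50%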
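U2OS cells were transduced with wild-type KCNH2 virus (2.03 x 10^8 / mL) for 4 h at room temperature, then cultured overnight at 37 C. Thallium flux was read with FluxOr dye. Rate constants were normalized to DMSO controls.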
RXFP1 antag: RXFP1 (human) relaxin receptor antagonism; Q9HBX9; HEK293-RXFP1, relaxin-stimulated cAMP HTRF, 30 min; hits give low values; activity change, negative = inhibition, % at 57.5 µM; 0.59% of 350,000 active;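 active = activity change of -60% or lower, but not beyond a set lower limit; inconclusive = change between -60% and -40%, or beyond the set limit; inactive = change above -40%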
RXFP1 agonist: activates the human relaxin receptor RXFP1; HEK293T-RXFP1 cAMP TR-FRET, 30 min; response scale: percent of porcine relaxin response, buffer zero; Q9HBX9; 0.3% of 370,000 active; Potency, µM (doses to about 57.5 µM), without a hit: at the top dose activation, most hits filed as activators; active = well fitted activation curve with a large enough effect; inconclusive = small, poorly fitted or top-dose-only effect; note: potency is the fitted concentration of half-maximal effect; nearly all actives have a fitted effect of over 60% in size
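cAMP rise read by TR-FRET after 30 min, 37C compound exposure (up to 58 uM) in RXFP1-transfected HEK293 cells with Ro 20174 present. EC50 from Hill-equation fits, with 29 nM porcine relaxin as 100% and buffer as basal.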
KCNH2 3.1 inh: KCNH2 3.1 (human) potassium channel inhibition; 0.95% of 340,000 active; AID 720553; activity change, % (tested at about 1.8 µM); U2OS KCNH2 3.1, thallium flux FluxOr; hits give low values;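 active = maximum activity change below -70%; inconclusive = maximum activity change from -70% to -50%; inactive = maximum activity change above -50%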;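 note: thallium influx rate constant from kinetic fluorescence after stimulation buffer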
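Virally transduced U2OS (3.1 isoform, 4 h infection in dark at RT) → overnight 37 C → FluxOr + Red40 in HBSS/HEPES, 45 min → stimulation buffer, 2 min kinetic read → rate constant vs DMSO controls.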
Akt phos inh: blocks phosphorylation of Akt | activity change, % for hits at 50 µM | 0.32% of 360,000 active | Neuro2A IGF-stimulated pAkt S473 HTRF, 20 min; hits give low values; in the data active = activity change below about -80%; inconclusive = mostly about -51% to -80%
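Neuro2A cells (4,500/well, DMEM with 0.5% FBS) were treated with compound at a single 50 µM final concentration, stimulated with 6 nM IGF for 20 min at 37 °C, and lysed. Phospho-Akt Ser473 was read by HTRF as 665/615 ratio ×10^4.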
* hit, by the source's call; i = inactive; ? = inconclusive; nt = not tested or not shown. An excerpt weighted towards active compounds, which were near 1.7% of everything screened. % is set by controls: 0 for no effect and ±100 for the full control effect.

SMILES	hERG WT inh	RXFP1 antag	RXFP1 agonist	KCNH2 3.1 inh	Akt phos inh
Cc1c(Br)c([N+](=O)[O-])nn1CC(=O)N1CCc2ccccc21	-3.5	8.4	-0.1%	19.2	i
C=CCNC(=O)Nc1ccc(F)c(Cl)c1	nt	-0.4	4.5%	-8.4	i
COc1cc(C(=O)N(Cc2ccc(F)cc2)Cc2ccco2)cc(OC)c1OC	nt	-8.2	-2.2%	nt	nt
CN(C)C(=O)COC(=O)c1cccnc1Nc1ccccc1F	-0.6	-2.6	-2.3%	4.3	i
O=c1cc(NC2CCCCCC2)[nH]c(=O)[nH]1	-7.2	-9.1	-1.5%	1.2	-112.0%*
COc1ccc(-n2c(-c3ccc(C)cc3)cc3c2CC(C)(C)CC3=O)c(OC)c1	nt	-62.1*	3.6%	nt	nt
CC(c1ccccc1)N(NC(=O)C(O)(c1ccccc1)c1ccccc1)C(=O)c1ccccc1 (stereo not drawn)	8.2	-26.8	0.6%	12.9	i
CCCOC(=O)c1c(NC(=O)C2c3ccccc3Oc3ccccc32)sc2c1CCCC2	nt	-5.9	-1.5%	nt	nt
COc1cc(OC)c(OC)cc1CN1CCN(Cc2cccn2C)CC1	-121.8*	-14.7	-1.2%	10.4	i
CCCN1C2CCCC1CC(NC(=O)Nc1ccc(C(C)C)cc1)C2 (stereo not drawn)	-10.4	-3.0	-0.2%	-73.5*	i
CC1CCN(C(=O)CSc2nnc(CNC(=O)c3ccco3)o2)CC1	-2.2	2.8	-1.0%	-3.6	i
COc1cc(S(=O)(=O)Nc2ccccn2)ccc1F	36.3	-6.3	2.0%	13.8	i
Cc1cccc(NC(=O)Cn2c(=O)n(Cc3ccco3)c(=N)c3c4c(sc32)COC(C)(C)C4)c1	-0.4	-6.3	1.3%	-0.7	i
CCN(CC(=O)NC(C)C)C(=O)C(CCSC)NC(=O)c1cccc(C)c1 (stereo not drawn)	-154.8*	-15.4	1.7%	-200.9*	i
O=[N+]([O-])c1ccc(OCCCCN2CCc3ccccc3C2)cc1	-16.0	-4.0	-0.7%	-71.3*	i
Cc1ccc2[nH]c(=O)c3cc(C(=O)NCCN4CCN(C)CC4)sc3c2c1	-4.6	-8.2	9.6%	-4.1	i
Cc1ccc(-n2cc(-c3ccccc3)c3c(=O)[nH]cnc32)cc1	-8.8	nt	0.4%	16.4	i
CC(=O)N/C(=C\c1ccc(C)cc1)C(=O)O	nt	0.5	-1.9%	-18.7	i
CC(OC(=O)c1ccc2c(c1)OCCO2)C(=O)NC1CCCCC1C (stereo not drawn)	3.7	-72.5*	-0.5%	0.6	i
O=C(c1ccc(Cn2cc(Cl)cn2)o1)N1CCN(Cc2ccc3c(c2)OCO3)CC1	-2.2	8.2	-1.3%	-4.3	-110.6%*
O=C(CNC1C(=O)Nc2ccccc21)Sc1ccccc1 (stereo not drawn)	-2.0	-2.6	-0.7%	-14.9	-111.3%*
COc1ccc(N2CCN(C(=O)CCCn3c(=S)[nH]c4cc5c(cc4c3=O)OCO5)CC2)cc1	2.6	-69.3*	-0.4%	-7.3	nt
CCOc1cc(C(=O)NCC(=O)N2CCC3(CC2)NCCc2[nH]cnc23)cc(OCC)c1OCC	0.0	-118.8*	-0.3%	11.1	i
Cc1ccc(N(C(=O)CNC(=O)c2ccco2)C(C(=O)NC2CCCC2)c2cccnc2)cc1C (stereo not drawn)	-188.9*	7.2	2.5%	3.4	i
COc1ccc(C(=O)NC2CC2)cc1OC1CCN(Cc2ccccc2O)CC1	-20.6	-6.3	0.3%	-48.5	i
SMILES	hERG WT inh	RXFP1 antag	RXFP1 agonist	KCNH2 3.1 inh	Akt phos inh
CCSC1=N/C(=C\c2ccc3c(c2)OCO3)C(=O)S1	3.7	9.8	0.4%	-4.6	i
Cc1cccc(C(=O)N(Cc2nc(-c3ccc(Cl)cc3)no2)C(C)C)c1	nt	-13.3	0.4%	nt	nt
CC(c1nccs1)N(C)C(=O)CCc1nnc(-c2ccc(-c3ccccc3)cc2)o1 (stereo not drawn)	-138.4*	-8.4	2.8%	-160.9*	i
CC(C)(C)c1ccc(C(=O)N(Cc2ccc(F)cc2)Cc2ccco2)cc1	nt	-78.5*	0.9%	nt	nt
Cc1ccc(O)c(-c2n[nH]c3c2C(c2ccccc2F)N(Cc2ccco2)C3=O)c1 (stereo not drawn)	nt	-68.8*	-2.4%	nt	nt
COc1ccc(C)cc1S(=O)(=O)N1CCN(c2cccc(C(F)(F)F)c2)CC1	-8.2	11.6	1.3%	1.2	i
COC(=O)c1sccc1NC(=O)Cc1ccc(OC)c(OC)c1	30.6	4.5	3.9%	-5.3	i
CCCN1C(=O)S/C(=C\c2ccc(N3CCOCC3)o2)C1=O	-5.8	-36.6	-5.1%	-18.1	i
COc1ccc(C[C@H]2CN3C(=NC[C@@H]3C(C)C)N2CCNC(=O)CCC2CCCCC2)cc1	-18.2	nt	-0.2%	15.1	i
N#CC(=C=[N-])C1=C(C#N)C(c2ccccc2F)C([n+]2ccccc2)C(O)(C2CC2)N1 (stereo not drawn)	1.6	32.8	25.1µM*	-2.6	i
Brc1ccc(CN2C3=NCCCN3c3ccccc32)cc1	15.6	-11.4	0.4%	-75.4*	i
Cc1cccc(NS(=O)(=O)c2cccc(C(=O)NCC(c3ccco3)N3CCCCC3)c2)c1 (stereo not drawn)	13.1	-30.0	-0.8%	-6.6	i
CCc1ccccc1NC(=O)C1CCCN(S(=O)(=O)c2c(C)noc2C)C1 (stereo not drawn)	-14.9	-10.5	-0.4%	8.2	i
O=S(Cc1ccc(Br)cc1)Cc1nnc(SCc2ccc(Br)cc2)n1-c1ccccc1 (stereo not drawn)	-16.2	-9.7	-0.4%	-74.5*	i
CC1(C)Cc2c(sc(NC(=O)C(=O)NCC3CCCO3)c2C(N)=O)CO1 (stereo not drawn)	-95.4*	-0.9	2.7%	3.2	i
COc1ccc(N(Cc2cccs2)C(=O)c2ccc(C(C)(C)C)cc2)cc1	nt	-72.9*	-0.6%	nt	nt
NC(=O)NCc1ccc(Cl)cc1	-20.7	3.2	2.3%	-80.2*	i
O=C(c1cccn2c(=O)c3cc(Cl)ccc3nc12)N1CCN(Cc2ccc3c(c2)OCO3)CC1	7.9	3.6	-0.4%	-82.8*	i
O=[N+]([O-])c1ccc(N/N=C\c2cccnc2)nc1	nt	-0.1	-2.0%	-94.6*	i
O=C(CN1CCN(C(=O)c2ccco2)CC1)N1CCc2[nH]c3ccccc3c2C1	1.8	-12.8	-0.4%	2.9	i
c1ccc(OCCNc2ccn3nc(-c4ccccc4)cc3n2)cc1	nt	nt	nt	nt	i
CCOC(=O)c1nnn(CC(=O)N2N=C(c3cc(C)ccc3C)CC2c2ccc(OC)cc2)c1C(=O)OCC (stereo not drawn)	-2.0	-8.5	0.4%	-32.4	i
NC(=O)c1ccsc1NC(=O)CSc1ccccc1F	0.6	-9.1	0.4%	-8.0	i
CCOc1ccc(-c2nn(-c3ccccc3)cc2/C=C2\SC(=S)N(Cc3ccco3)C2=O)cc1	-3.0	nt	-0.2%	7.9	i
O=C(Oc1cccc(NC(=O)c2ccco2)c1)c1cccc(S(=O)(=O)N2CCCCC2)c1	10.3	-2.8	-0.3%	-7.3	-116.2%*
Cc1cc(C)cc(N2C(=O)C=CC2=O)c1	19.0	-85.1*	nt	-18.3	i
OCC1(CCOc2ccccc2)CCN(Cc2cc(Cl)ccc2O)CC1	5.0	-11.4	1.4%	4.4	i
CCOc1ccc(-n2c(-c3ccc(Br)cc3)c[n+]3c2CCCCC3)cc1	-81.3*	-16.3	-1.8%	-85.3*	i
CC1=C(C)/C(=N\OS(=O)(=O)c2ccccc2)C=CC1=O	14.1	-114.0*	-2.7%	-3.4	i
O=C1CSC(=S)N1N=Cc1cccc(OCc2ccccc2)c1	-3.3	-95.4*	nt	-17.9	i
